The values that follow come from PubChem BioAssay.

For experiment [1], the system named is Wnt5a (protein binding on small-molecule microarray). In words: Wnt5a binders on small-molecule microarray, primary screen, biophysical, 635/667 nm fluorescence (AID 1142).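 Also: fluorescence read at 667 nm with signal to noise per printed feature.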 The conditions noted are these: 635 nm fluorescence, higher = more signal.
Experiment [2] is described as follows: cell viability in Huh7 cells, primary screen, cytotoxicity control for HCV replication inhibitor project, CellTiter-Glo luminescence, basal, 48 h (AID 1143).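 Also: Huh7 hepatoma cells carrying a hepatitis C replication reporter with no stimulus; test concentration not given here.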 The settings on record: Huh7 HCV replicon, higher = more signal, called active from +8 up or from −8 down.
A short description of experiment [3]: P. aeruginosa biofilm formation inhibitors, primary screen, PAO1 strain, BacTiter-Glo luminescence, LB-PBS (AID 1144). The conditions noted are these: 12 h, higher = more signal.
Experiment [4] can be described thus: CREB reporter modulators without forskolin, primary screen, cell-based, PC12, CRE-LacZ reporter, unstimulated (AID 1145). The settings on record: no forskolin, luminescence, 4.5 h, higher = more signal, called active from +8 up or from −8 down.
Experiment [5] can be described thus: CREB reporter modulators under forskolin, primary screen, cell-based, PC12, CRE-LacZ reporter, forskolin-stimulated (AID 1146).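 Also: PC12 cells with 6xCRE LacZ reporter stimulated by forskolin 10 µM; beta-galactosidase reporter signal reflecting CREB driven transcription.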 The settings on record: luminescence, 4.5 h, higher = more signal, called active from +8 up or from −8 down.
Experiment [6] deals with Streptavidin (Streptomyces avidinii) (UniProt P22629). The experiment is described as follows: streptavidin binders on small-molecule microarray, primary screen, artefact control for SMM compound annotation, biophysical, 635/667 nm fluorescence (AID 1147).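 Also: signal reflects streptavidin binding to arrayed compounds as a control protein.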 The settings on record: streptavidin binding, higher = more signal.
Experiment [7] is described as follows: small-molecule binders of probe aInhba, primary screen, biochemical, small-molecule microarray, 635/667 nm fluorescence (AID 1148).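 Also: score merges 667nm spot fluorescence with signal-to-noise for antibody binding to printed compounds.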 The conditions noted are these: higher = more signal.
Experiment [8] has as its target Torsin-1A (Homo sapiens) (UniProt O14656). The experiment is described as follows: torsin A binders from cell lysate, primary screen, small-molecule microarray, wild-type, 635/667 nm (AID 1149). The conditions noted are these: COS7 hTOR1A-WT lysate, 635 nm fluorescence, higher = more signal.
Experiment [9] has the same target. The experiment is described as follows: small-molecule binders of mutant TOR1A in lysate, primary screen, cell lysate, small-molecule microarray, COS7 lysate, 635/667 nm fluorescence (AID 1150).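 Also: score pools 667 nm emission and signal to noise measuring lysate protein binding.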 The settings on record: COS7 hTOR1A mutant lysate, 635 nm fluorescence, higher = more signal.
Experiment [10] deals with Sonic hedgehog protein (Shh). The experiment is described as follows: small-molecule binders of Shh protein, primary screen, biochemical, small-molecule microarray, 635/667 nm fluorescence (AID 1151).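 Also: Shh protein binding to compounds spotted on small-molecule microarray slides; score combines spot fluorescence intensity with signal-to-noise across triplicate slides.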 The settings on record: small-molecule microarray binding, 635 nm fluorescence; higher = more signal.
Experiment [11] in a line: E. coli DRC41 culture turbidity changes, primary screen, E. coli filamentation inducer project, strain DRC41, OD650, 48 h (AID 1152).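 Also: E. coli MC1000 strain DRC41 lacking acrAB efflux pump and sulA.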 The settings on record: E. coli DRC41 (acrAB sulA), higher = more signal, called active from +8 up or from −8 down.
Experiment [12] can be described thus: small-molecule binders of probe aLefty1, primary screen, biochemical, small-molecule microarray, 635/667 nm fluorescence (AID 1153).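 Also: score merges spot fluorescence with signal-to-noise ratio from the scanned slide images.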 The settings on record: higher = more signal.
Experiment [13] in a line: PSAC antagonists in infected red cells, primary screen, cell-based, P. falciparum Indochina, OD700, 1 h (AID 1154). The settings on record: P. falciparum Indochina infected RBC osmotic lysis, higher = more signal, called active from +8 up or from −8 down.
The nature of experiment [14]: PSAC antagonists in infected red cells, primary screen, cell-based, P. falciparum Indochina, OD700, 2 h (AID 1155).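 Also: lysis reports solute entry through the parasite surface anion channel PSAC; channel blockers reduce lysis of infected cells.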 The settings on record: P. falciparum Indochina infected erythrocytes, osmotic lysis OD700; higher = more signal, called active from +8 up or from −8 down.
Experiment [15] in a line: osmotic lysis modulators in infected erythrocytes, primary screen, PSAC antagonist project, cell-based, P. falciparum Indochina, OD700, 3 h (AID 1156). The conditions noted are these: higher = more signal, called active from +8 up or from −8 down.
Experiment [16] is described as follows: PSAC antagonists in infected red cells, primary screen, cell-based, P. falciparum Indochina, OD700, 18 h (AID 1157). The settings on record: P. falciparum Indochina infected erythrocytes, osmotic lysis OD700, 18 h; higher = more signal, called active from +8 up or from −8 down.
The nature of experiment [17]: modulators of S6 phosphorylation in cells, primary screen, cell-based, A549, cytoblot, luminescence, serum-stimulated (AID 1158).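 Also: serum-stimulated A549 lung adenocarcinoma cells; signal is phosphorylated S6 detected by cytoblot immunostaining with HRP secondary.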 The settings on record: A549 phospho-S6 cytoblot, 5 h, higher = more signal.
Experiment [18] deals with NADPH oxidase 2 (Homo sapiens) (UniProt P04839). In words: NOX2-dependent H2O2 signal modulators, primary screen, NOX inhibitor project, cell-based, HEK293-NOX2, PMA-stimulated, Amplex Red fluorescence (AID 1159). Also: test concentration not given here. The conditions noted are these: 45 min, higher = more signal, called active from +8 up or from −8 down.
Experiment [19] deals with NADPH oxidase 4 (Homo sapiens) (UniProt Q9NPH5). In words: NOX4-dependent H2O2 signal modulators, primary screen, NOX inhibitor project, cell-based, HEK293-NOX4, tetracycline-induced, Amplex Red fluorescence (AID 1160). The conditions noted are these: 45 min, higher = more signal, called active from +8 up or from −8 down.
The target of experiment [20] is NADPH oxidase 5 (Homo sapiens) (UniProt Q96PH1). The experiment is described as follows: NOX5-dependent H2O2 signal modulators, primary screen, NOX inhibitor project, cell-based, HEK293-NOX5, Amplex Red fluorescence (AID 1161). The settings on record: HEK293-NOX5, ionomycin, 45 min, higher = more signal.

Calls of active or inactive are those of the source. Unless noted, no rule for the calls is given here.

Sequence of Torsin-1A (Homo sapiens) (O14656 whole entry, looked up): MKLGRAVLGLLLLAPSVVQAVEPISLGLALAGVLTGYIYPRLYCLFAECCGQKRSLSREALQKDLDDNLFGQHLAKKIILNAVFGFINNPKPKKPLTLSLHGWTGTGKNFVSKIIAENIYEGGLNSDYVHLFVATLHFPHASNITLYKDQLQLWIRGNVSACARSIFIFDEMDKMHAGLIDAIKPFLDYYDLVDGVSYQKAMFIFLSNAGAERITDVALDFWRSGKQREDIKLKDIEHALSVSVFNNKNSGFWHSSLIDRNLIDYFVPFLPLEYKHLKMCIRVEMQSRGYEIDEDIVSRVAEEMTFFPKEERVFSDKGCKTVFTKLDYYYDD
Sequence of NADPH oxidase 5 (Homo sapiens) (Q96PH1 whole entry, looked up): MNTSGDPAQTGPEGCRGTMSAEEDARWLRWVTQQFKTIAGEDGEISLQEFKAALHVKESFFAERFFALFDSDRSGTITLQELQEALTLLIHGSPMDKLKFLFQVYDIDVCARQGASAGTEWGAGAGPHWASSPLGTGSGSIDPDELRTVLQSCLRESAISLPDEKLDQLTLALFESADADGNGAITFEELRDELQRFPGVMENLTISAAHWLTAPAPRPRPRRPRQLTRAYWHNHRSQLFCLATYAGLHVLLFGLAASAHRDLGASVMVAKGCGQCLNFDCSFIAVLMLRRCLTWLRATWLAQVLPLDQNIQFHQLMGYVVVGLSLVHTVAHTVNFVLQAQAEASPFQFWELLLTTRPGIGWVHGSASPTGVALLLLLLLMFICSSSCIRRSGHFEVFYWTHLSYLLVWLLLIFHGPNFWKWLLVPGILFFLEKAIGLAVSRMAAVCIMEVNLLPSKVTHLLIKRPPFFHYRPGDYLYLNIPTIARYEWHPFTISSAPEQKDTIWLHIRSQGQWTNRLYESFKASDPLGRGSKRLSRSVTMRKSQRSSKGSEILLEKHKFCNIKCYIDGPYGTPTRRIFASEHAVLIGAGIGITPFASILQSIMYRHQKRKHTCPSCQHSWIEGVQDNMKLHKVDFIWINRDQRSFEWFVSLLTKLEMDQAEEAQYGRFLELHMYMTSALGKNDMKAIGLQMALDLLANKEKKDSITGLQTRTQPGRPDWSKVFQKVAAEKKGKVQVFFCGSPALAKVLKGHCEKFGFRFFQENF
Sequence of NADPH oxidase 2 (Homo sapiens) (P04839 whole entry, looked up): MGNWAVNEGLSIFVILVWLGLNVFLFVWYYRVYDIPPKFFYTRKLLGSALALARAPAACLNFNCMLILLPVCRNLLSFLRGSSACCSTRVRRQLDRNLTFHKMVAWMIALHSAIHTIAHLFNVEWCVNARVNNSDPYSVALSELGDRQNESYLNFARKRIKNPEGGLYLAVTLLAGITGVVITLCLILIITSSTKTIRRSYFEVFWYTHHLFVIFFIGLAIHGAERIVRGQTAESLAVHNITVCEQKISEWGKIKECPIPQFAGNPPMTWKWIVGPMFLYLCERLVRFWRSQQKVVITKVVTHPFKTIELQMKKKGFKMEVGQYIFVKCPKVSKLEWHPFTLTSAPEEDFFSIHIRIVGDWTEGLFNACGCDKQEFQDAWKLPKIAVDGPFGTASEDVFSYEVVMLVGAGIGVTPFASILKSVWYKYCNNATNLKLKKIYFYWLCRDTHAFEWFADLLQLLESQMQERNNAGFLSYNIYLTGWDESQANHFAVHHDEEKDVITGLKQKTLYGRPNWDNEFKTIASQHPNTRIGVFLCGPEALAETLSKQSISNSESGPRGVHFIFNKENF
Sequence of Streptavidin (Streptomyces avidinii) (P22629 whole entry, looked up): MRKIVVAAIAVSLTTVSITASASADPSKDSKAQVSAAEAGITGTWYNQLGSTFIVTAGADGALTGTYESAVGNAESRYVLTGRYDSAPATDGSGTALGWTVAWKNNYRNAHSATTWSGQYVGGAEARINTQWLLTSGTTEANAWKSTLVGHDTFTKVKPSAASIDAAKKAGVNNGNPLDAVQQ
Sequence of NADPH oxidase 4 (Homo sapiens) (Q9NPH5 whole entry, looked up): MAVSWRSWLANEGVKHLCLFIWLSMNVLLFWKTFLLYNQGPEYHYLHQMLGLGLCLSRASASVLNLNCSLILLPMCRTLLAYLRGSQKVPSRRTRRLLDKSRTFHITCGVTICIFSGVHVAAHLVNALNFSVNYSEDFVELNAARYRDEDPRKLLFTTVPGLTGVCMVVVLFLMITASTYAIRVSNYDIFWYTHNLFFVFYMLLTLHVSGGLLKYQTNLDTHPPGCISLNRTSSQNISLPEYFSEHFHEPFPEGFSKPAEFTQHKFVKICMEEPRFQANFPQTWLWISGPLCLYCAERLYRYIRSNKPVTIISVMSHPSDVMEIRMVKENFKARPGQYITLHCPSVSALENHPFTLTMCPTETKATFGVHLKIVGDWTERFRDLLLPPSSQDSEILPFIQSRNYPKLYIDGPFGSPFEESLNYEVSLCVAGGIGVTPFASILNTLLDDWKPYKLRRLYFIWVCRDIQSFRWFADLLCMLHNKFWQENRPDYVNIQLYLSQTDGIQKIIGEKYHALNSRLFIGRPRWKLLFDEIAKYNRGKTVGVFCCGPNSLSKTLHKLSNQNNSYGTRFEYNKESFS

In the case of `CN1C(=O)C2C=CC(C(O)C=Cc3ccc([N+](=O)[O-])cc3)N(Nc3ccccc3)C2C1=O` (stereo not given), the composite z-score in [1] was 0.286; in experiment [6], 1.16; in experiment [7], 0.0497; in experiment [8], 0.0394; in [9] it was -0.0071; in experiment [10], 0.428. Moreover, the composite z-score in [12] is -0.139. Moreover, the z-score in experiment [2] is -0.143 (inactive); in experiment [3] it was -0.585 (inactive); in [4], 0.426 (inactive); in experiment [5], 0.528 (inactive); in experiment [11], -1.84 (inactive); in experiment [13], 6.52 (inactive). Also, the z-score in experiment [14] is 1.48 (inactive); in [15], 0.86 (inactive); in experiment [16], 1.32 (inactive); in experiment [17], -1.05; in experiment [18], -1.57 (inactive); in experiment [19], -3.82 (inactive). Further, the z-score in [20] was -2.44.

As to `CN(C)CCCC[C@@H]1NC(=O)[C@H]2C[C@@H](C(=O)NCCCCCN)[C@@H](c3cccc(OCCO)c3)N2C1=O`, the composite z-score in experiment [1] was 0.456; in [6], 1.13; in experiment [7], 0.495; in [8], 1.99; in experiment [9], 2.15; in [10], 1.28. The composite z-score in experiment [12] was 1.28. In addition, the z-score in experiment [2] is -1.01 (inactive); in experiment [3], 0.767 (inactive); in experiment [4], 0.155 (inactive); in experiment [5] it was 0.421 (inactive); in experiment [11], 0.675 (inactive); in experiment [13], 1.9 (inactive). Further, the z-score was 0.112 (inactive) in [14]; -1.16 (inactive) in experiment [15]; 0.129 (inactive) in [16]; 0.204 in experiment [17]; 0.653 (inactive) in experiment [18]; 0.222 (inactive) in experiment [19]. In experiment [20], this compound came in with a z-score of 1.52.

For the compound `COc1ccc(C#Cc2ccc3c(c2)[C@]2(C(=O)N3)[C@H](c3ccc(O)cc3)N3[C@H](c4ccccc4)[C@H](c4ccccc4)OC(=O)[C@H]3[C@@H]2C(=O)N2CCc3cc(OC)c(OC)cc3C2)cc1`, the composite z-score in experiment [1] is 0.636; in experiment [6] it was 1.13; in experiment [7] it was -0.0521; in [8], 0.135; in experiment [9] it was 0.0243; in [10], 1.78. The composite z-score in experiment [12] is 0.156. Further, the z-score in experiment [2] is -0.678 (inactive); in [3] it was -0.0604 (inactive); in experiment [4], 0.155 (inactive); in experiment [5] it was 0.102 (inactive); in experiment [11], -0.291 (inactive); in [13], 0.276 (inactive). Besides, the z-score in experiment [14] was 0.312 (inactive); in experiment [15], -0.205 (inactive); in experiment [16], 0.196 (inactive); in experiment [17] it was -0.0494; in experiment [18] it was 1.12 (inactive); in experiment [19], 0.579 (inactive). Also, the z-score in [20] was -0.568.

In the case of `COc1ccc([Si](C)(C)[C@@H]2[C@@H](CC(=O)N3CCC[C@H]3CO)O[C@]3(C(=O)N(Cc4cccc(I)c4)c4ccccc43)[C@H]2C)cc1`, the composite z-score was 0.557 in experiment [1]; 0.168 in [6]; -0.0582 in [7]; 1.36 in experiment [8]; 0.789 in experiment [9]; 2.14 in [10]. Further, the composite z-score in [12] was -0.111. For the same compound, the z-score was -4.27 (inactive) in [2]; 0.452 (inactive) in [3]; 0.12 (inactive) in [4]; -0.845 (inactive) in experiment [5]; -0.423 (inactive) in experiment [11]; 6.47 (inactive) in experiment [13]. Besides, the z-score in experiment [14] is 0.966 (inactive); in experiment [15], 1.39 (inactive); in experiment [16], 0.917 (inactive); in [17] it was 2.02; in experiment [18], 2.97 (inactive); in experiment [19] it was 0.91 (inactive). This compound also yielded a z-score in [20] of 4.33.
